From PubChem
Rv3671c protease = Rv3671c (M. tuberculosis) protease inhibition | inhibition, % at 5.96 µM | P9WHR9 | actives 0.048% (n = 320,000); in the data active means inhibition above about 38%;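 further: extracellular domain of Rv3671c used as enzyme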
Target sequence (P9WHR9 whole entry, looked up, the tested form may be a part): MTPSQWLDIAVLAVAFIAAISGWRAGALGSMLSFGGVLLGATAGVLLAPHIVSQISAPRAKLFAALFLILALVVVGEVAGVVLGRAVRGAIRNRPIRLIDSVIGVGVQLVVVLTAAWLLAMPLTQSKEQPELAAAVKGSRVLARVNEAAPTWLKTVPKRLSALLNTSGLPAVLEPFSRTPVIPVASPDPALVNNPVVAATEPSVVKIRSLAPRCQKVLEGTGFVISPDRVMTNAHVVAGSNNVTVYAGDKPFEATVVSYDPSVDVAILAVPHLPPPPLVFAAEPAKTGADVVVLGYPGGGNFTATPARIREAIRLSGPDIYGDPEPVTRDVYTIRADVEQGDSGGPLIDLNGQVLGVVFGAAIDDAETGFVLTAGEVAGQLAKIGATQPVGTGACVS
Mtb FBA inh = inhibits M. tuberculosis FBA enzyme | P9WQA3 | actives 2.3% (n = 360,000) | purified M. tuberculosis FBA, fluorescence read-out | inhibition, % at 1 µM
Target sequence (P9WQA3 whole entry, looked up): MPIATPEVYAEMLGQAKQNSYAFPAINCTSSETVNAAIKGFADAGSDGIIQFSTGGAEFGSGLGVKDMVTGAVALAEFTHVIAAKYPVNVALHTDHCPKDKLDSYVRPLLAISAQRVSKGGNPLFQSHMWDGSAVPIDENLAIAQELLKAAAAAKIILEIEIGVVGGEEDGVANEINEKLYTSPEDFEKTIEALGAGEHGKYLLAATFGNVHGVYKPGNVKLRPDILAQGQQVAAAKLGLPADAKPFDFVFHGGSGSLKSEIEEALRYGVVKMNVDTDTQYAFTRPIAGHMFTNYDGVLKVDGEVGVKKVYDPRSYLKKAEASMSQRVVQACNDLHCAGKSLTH
FadD28 FP inh = blocks FadD28 binding to the bisubstrate probe; fluorescence polarization; inhibition, % at 12.5 µM; actives 0.22% (n = 360,000); in the data active means inhibition above about 8.5%, passing the limit was not always enough
GDH-TPI counter-1 = GDH-TPI coupled enzyme inhibition counter-screen. actives 1.2% (n = 360,000). AID 588335. GDH-TPI coupled enzyme counterscreen, NADH absorbance. inhibition, % at 4.8 µM; in the data active means inhibition above about 30%
BioA inh = BioA (M. tuberculosis) enzyme inhibition; purified M. tuberculosis BioA enzyme, plate reader; inhibition, % at 9.99 µM; actives 0.096% (n = 360,000); AID 602481; in the data active means inhibition above about 40%
Mtb FBA inh conf = Mtb FBA inhibition, confirmed; purified M. tuberculosis FBA, fluorescence read-out; AID 651616; actives 78% (n = 5,600); inhibition, % at 1 µM; shares compounds with Mtb FBA inh
GDH-TPI counter-2 = GDH-TPI inhibition counter-screen for FBA inhibitors; shares compounds with Mtb FBA inh; GDH-TPI coupled enzyme counterscreen, fluorescence; inhibition, % at 1 µM; actives 81% (n = 5,600); AID 652141; in the data active means inhibition above about 10%
GDH-TPI DR = counter-screen for M. tuberculosis FBA inhibitors: GDH-TPI dose response; shares compounds with Mtb FBA inh; GDH-TPI coupled enzyme assay, fluorescence, artifact counterscreen; IC50, µM; actives 79% (n = 170); AID 652145; call rule not given here
Large screens that a line does not name were inactive (follow-up assays come after a bar, where shown). An excerpt weighted towards active compounds, which were near 3% of everything screened. Unless noted, no stated cut-off is given here; in the data, active means inhibition above about 27%; inactive means the rest.

CC(=O)N(C)C[C@@H]1Oc2cc(C#CCC(C)C)ccc2S(=O)(=O)N([C@H](C)CO)C[C@@H]1C	none (no result: Rv3671c protease, Mtb FBA inh, FadD28 FP inh, GDH-TPI counter-1)
Cc1cc(C)c(NC(=O)c2cn3c4c(c(N5CCN(C)CC5)c(F)cc4c2=O)OCC3C)c(C)c1 (stereo unspecified)	Mtb FBA inh 28 | Mtb FBA inh conf active | GDH-TPI counter-2 active
CC(C)Cc1nc(NCCN2CCOCC2)c(C#N)c2c1COC(C)(C)C2	none
COC(=O)C[C@@H]1C[C@H]2c3cc(NC(=O)CC4CC4)ccc3O[C@H]2[C@H](CO)O1	none (no result: Rv3671c protease, Mtb FBA inh, FadD28 FP inh, GDH-TPI counter-1)
O=C(O)Cn1c(-c2ccccn2)nc2ccccc21	Mtb FBA inh 56 | Mtb FBA inh conf inactive | GDH-TPI counter-2 inactive
N#Cc1ccc(-c2ccc(OCC(=O)Nc3cccnc3)cc2)cc1	Mtb FBA inh 43 (no result: Rv3671c protease) | Mtb FBA inh conf 116 | GDH-TPI counter-2 85
O=C(NC1=NCCS1)c1cc(-c2cccnc2)nc2ccccc12	none (no result: BioA inh)
CCC(=O)N(C)C[C@H]1Oc2cc(-c3ccc(C)cc3)ccc2S(=O)(=O)N([C@H](C)CO)C[C@H]1C	none (no result: Rv3671c protease, Mtb FBA inh, FadD28 FP inh, GDH-TPI counter-1)
COCC(=O)Nc1ccc2c(c1)[C@@H]1C[C@H](CC(=O)N3CCc4ccccc4C3)O[C@@H](CO)[C@@H]1O2	none (no result: Rv3671c protease, Mtb FBA inh, FadD28 FP inh, GDH-TPI counter-1)
CCOC(=O)c1cc2c(c(-c3cccc(-c4cccc(F)c4)c3)n1)[C@H](CCO)N(S(=O)C(C)(C)C)C2 (stereo partly specified)	none (no result: Rv3671c protease, Mtb FBA inh, FadD28 FP inh, GDH-TPI counter-1)
C[C@@H]1CN([C@H](C)CO)C(=O)c2cc(-c3cccnc3)cnc2O[C@H]1CN(C)C(=O)c1cccc(F)c1	none (no result: Rv3671c protease, Mtb FBA inh, FadD28 FP inh, GDH-TPI counter-1)
COc1cccc(-c2csc(NNC(=O)c3cccs3)n2)c1	Mtb FBA inh 64 | Mtb FBA inh conf 28 | GDH-TPI counter-2 14
Cc1ccc(S(=O)(=O)NCC[C@H]2CC[C@H](NC(=O)Nc3ccccc3F)[C@H](CO)O2)cc1	none (no result: Rv3671c protease, Mtb FBA inh, FadD28 FP inh, GDH-TPI counter-1)
CCOC(=O)c1ccc2ncc(C(=O)OCC)c(NCc3ccco3)c2c1	Mtb FBA inh 62.5 | Mtb FBA inh conf inactive | GDH-TPI counter-2 inactive
CC1(C)Nc2ccccc2C(=O)N1NS(=O)(=O)c1ccccc1	Mtb FBA inh 29 (no result: BioA inh) | Mtb FBA inh conf inactive | GDH-TPI counter-2 inactive
CCc1cc2ccc(C)cc2nc1SCC(=O)Nc1cc(OC)c(OC)cc1C(=O)O	Mtb FBA inh 47.1 (no result: BioA inh) | Mtb FBA inh conf inactive | GDH-TPI counter-2 inactive
COc1ccc(C2=NN(c3nc(C(=O)O)cs3)C(O)(C(F)(F)F)C2)c(OC)c1 (stereo unspecified)	Mtb FBA inh 53 | Mtb FBA inh conf 79 | GDH-TPI counter-2 61
CN(C)CCNC(=O)c1cc2c(s1)-c1ccc(Cl)cc1SC2	Mtb FBA inh 34 (no result: Rv3671c protease) | Mtb FBA inh conf 106 | GDH-TPI counter-2 90
CC(=O)Nc1cc(-c2ccc(C(=O)N3CCOCC3)cc2)cn2c(-c3ccc(F)c(Cl)c3)cnc12	none (no result: Rv3671c protease)
Cc1nn(Cc2ccc(F)cc2)c2sc(C(=O)Nc3ccccc3N3CCOCC3)cc12	FadD28 FP inh inconclusive (no result: BioA inh)
O=C(N/N=C/c1ccsc1)c1cc2ccccc2o1	none
Cc1cc(=O)oc2cc(OCC(=O)NCc3ccccn3)ccc12	none
NS(=O)(=O)c1ccccc1NC(=S)Nc1ccccc1S(N)(=O)=O	Mtb FBA inh 62 | Mtb FBA inh conf active | GDH-TPI counter-2 167
Cc1ccc(-c2nc(C#N)c(N3CCC(C)CC3)o2)cc1	Mtb FBA inh 67.1 (no result: FadD28 FP inh) | Mtb FBA inh conf 61.1 | GDH-TPI counter-2 58.5
O=c1c(-c2ccc(Cl)cc2)coc2c(CN3CCCCC3)c(O)ccc12	Mtb FBA inh 27 | Mtb FBA inh conf inactive | GDH-TPI counter-2 inactive
C[C@@H]1CN([C@@H](C)CO)C(=O)c2cc(NS(=O)(=O)c3cccs3)ccc2O[C@@H](C)CCCCO[C@@H]1CN(C)C(=O)Nc1ccc2c(c1)OCO2	none (no result: Rv3671c protease, Mtb FBA inh, FadD28 FP inh, GDH-TPI counter-1)
COc1cccc2oc3ccc(C#Cc4ccccn4)cc3c(=O)c12	Mtb FBA inh 86 | Mtb FBA inh conf 99 | GDH-TPI counter-2 83
CCOC(=O)c1cc(-c2ccc(C)cc2)nc2nc(SC)[nH]c(=O)c12	Mtb FBA inh 40 (no result: BioA inh) | Mtb FBA inh conf 151 | GDH-TPI counter-2 159
COc1cccc(-c2csc(NC(=O)Oc3ccccc3)n2)c1	none
CC(=O)N(C)C[C@H]1[C@H](c2ccc(-c3ccccc3F)cc2)[C@@H](CO)N1C(C)=O	none (no result: Rv3671c protease, Mtb FBA inh, FadD28 FP inh, GDH-TPI counter-1)
CCc1nc(N2CCN(C(=O)c3ccco3)CC2)c(C#N)c2c1COC(C)(C)C2	Mtb FBA inh 40.1 | Mtb FBA inh conf 57.1 | GDH-TPI counter-2 39.0
Cc1cccn2c(=O)c3cc(C(=O)NCC(C)C)sc3nc12	none
CSc1ccc(/C=C/C(=O)N2CCCN(C)CC2)cc1	Mtb FBA inh 32.3 (no result: BioA inh) | Mtb FBA inh conf 52.3 | GDH-TPI counter-2 44.9
CCOC(=O)c1c(-c2ccc(Cl)cc2)cn2ccccc12	Mtb FBA inh 63.7 | Mtb FBA inh conf active | GDH-TPI counter-2 171.8
CN1C(=O)c2ccccc2N(C)C1c1cccs1 (stereo unspecified)	Mtb FBA inh 36 | Mtb FBA inh conf 200 | GDH-TPI counter-2 136
Cc1cccc2cc(C#N)c(NCCCn3ccnc3)nc12	Mtb FBA inh 39.3 | Mtb FBA inh conf 151.9 | GDH-TPI counter-2 139.5
CC(C)CC#Cc1cnc2c(c1)C(=O)N([C@@H](C)CO)C[C@@H](C)[C@@H](CN(C)Cc1ccc3c(c1)OCO3)O2	none (no result: Rv3671c protease, Mtb FBA inh, FadD28 FP inh, GDH-TPI counter-1)
CO[C@@H]1CN(C)C(=O)c2ccc(NC(=O)Cc3ccccc3)cc2OC[C@H](C)N(C(C)=O)C[C@H]1C	none (no result: Rv3671c protease, Mtb FBA inh, FadD28 FP inh, GDH-TPI counter-1)
O=C(NCCCN1CCc2ccccc2C1)Nc1ccc(Br)cc1	none
CCN1CCN(c2cc(-c3ccccc3)nc3cc(-c4cccc(F)c4)nn23)CC1	Mtb FBA inh 42 | Mtb FBA inh conf 76 | GDH-TPI counter-2 53
COc1ccc(S(=O)(=O)Nc2ccc3c(c2)C(=O)N(C)C[C@H](OC)[C@H](C)CN[C@@H](C)CO3)cc1	none (no result: Rv3671c protease, Mtb FBA inh, FadD28 FP inh, GDH-TPI counter-1)
O=C(O)C1CCCCC1C(=O)NCc1ccc2c(c1)OCO2 (stereo unspecified)	Mtb FBA inh 90 (no result: BioA inh) | Mtb FBA inh conf active | GDH-TPI counter-2 162
COc1ccc(C2NC(=O)c3ccccc3N2)c(OC)c1OC (stereo unspecified)	Mtb FBA inh 76.6 (no result: Rv3671c protease) | Mtb FBA inh conf 74.6 | GDH-TPI counter-2 65.5
O=C(c1cc2c(=O)n3ccccc3nc2s1)N1CCN(Cc2ccc3c(c2)OCO3)CC1	Mtb FBA inh 95.6 (no result: BioA inh) | Mtb FBA inh conf inactive | GDH-TPI counter-2 inactive | GDH-TPI DR 2.32
C[C@@H]1CN([C@H](C)CO)C(=O)c2c(c3ccccc3n2C)-c2ccccc2CO[C@@H]1CN(C)S(=O)(=O)c1cccc(C#N)c1	none (no result: Rv3671c protease, Mtb FBA inh, FadD28 FP inh, GDH-TPI counter-1)
N#C[C@@H]1[C@@H](c2ccc(C3=CCCCC3)cc2)[C@@H](CO)N1C(=O)Cc1ccncc1	none (no result: Rv3671c protease, Mtb FBA inh, FadD28 FP inh, GDH-TPI counter-1)
CC(C)CN(CC(C)C)C(=O)c1cc2c(=O)n3ccccc3nc2s1	Mtb FBA inh 59 | Mtb FBA inh conf active | GDH-TPI counter-2 194
Cc1noc(C)c1NC(=O)N(C)C[C@@H]1Oc2c(NC(=O)c3ccncc3)cccc2C(=O)N([C@@H](C)CO)C[C@@H]1C	none (no result: Rv3671c protease, Mtb FBA inh, FadD28 FP inh, GDH-TPI counter-1)
O=C(O)Cn1c(=O)c(-c2ccccc2)nc2ccccc21	Mtb FBA inh 56 | Mtb FBA inh conf 119 | GDH-TPI counter-2 88
CCNC(=O)C[C@H]1CC[C@H]2[C@@H](COc3ccc(NC(=O)Nc4cccc(C#N)c4)cc3C(=O)N2C)O1	none (no result: Rv3671c protease, Mtb FBA inh, FadD28 FP inh, GDH-TPI counter-1)
